The source of these data is the OligoGym collection.

Some targets named below: MUTED; MYCBPAP; MYBL1; MUSTN1; MYST4; NCSTN; NEBL; NDUFAB1; NDUFC1; NEFH.
Assay in all cases: pooled miR-30 sensor sort-seq; sequence = guide strand
Common to all, as to details: shRNA
Further: reference of the scale not given here.

As to TTTAACATGGACCATTTGCTGT, the sensor-assay potency score (higher = more potent) with MUTED was -1.08.

For TCTCCTTGTAGGACATTGCTAA, the sensor-assay potency score (higher = more potent) with MYCBPAP was -0.62.

For the sequence TAATAAACTATTGTTAACCCTG, the sensor-assay potency score (higher = more potent) with MUTED turned out to be 0.0836.

In the test with MUTED, TTTACATTTAACATGGACCATT registered a sensor-assay potency score (higher = more potent) of -1.07.

In the test with MYBL1, TTCTTCTTTTAAAACTTCCCGA had a sensor-assay potency score (higher = more potent) of -0.736.

Turning to TTTTGTCTTGGTCATGACCAGA, the sensor-assay potency score (higher = more potent) with MYCBPAP was -1.08.

TTGAAGTACTACTGGTAGCTGT yielded a sensor-assay potency score (higher = more potent) with MYBL1 of 0.338.

In the test with MYBL1, TTCGCTTTCTTCTAACTTCATT gave a sensor-assay potency score (higher = more potent) of -1.09.

In the test with MYCBPAP, TTTCTTGTCATCCTTTGCCTTG registered a sensor-assay potency score (higher = more potent) of -0.95.

Turning to TTTCTCTACACTGCTTGCCTAT, the sensor-assay potency score (higher = more potent) in the test with MYBL1 was -0.646.

The sequence TAATTTATCATCCTCGTCCCTT showed a sensor-assay potency score (higher = more potent) with MYBL1 of -0.0916.

Turning to TTTCTAAGAAGTCTATACCTAC, in the test with MUTED, the sensor-assay potency score (higher = more potent) is -0.621.

Take TTCTTTGTCTTTGATCCCCAGT: in the test with MYCBPAP, the sensor-assay potency score (higher = more potent) was -0.525.

TTGTTTACCATAAATCTCGAAA displayed a sensor-assay potency score (higher = more potent) in the test with MUTED of -0.16.

For the sequence TTTATTGGTGCTTCCAAGGTGC, in the test with MUSTN1, the sensor-assay potency score (higher = more potent) is 0.442.

Take TTGTTCTTTAAGCCTTTCCATG: the sensor-assay potency score (higher = more potent) in the test with MUTED was -1.47.

TTTTTTGTCTACATTACTCATG showed a sensor-assay potency score (higher = more potent) with MUTED of -0.517.

ACACTCTCGCATGACCTGGTAG returned a sensor-assay potency score (higher = more potent) with MUSTN1 of -0.661.

The sequence TCGCATGACCTGGTAGGTCTTG came in with a sensor-assay potency score (higher = more potent) with MUSTN1 of -0.987.

TTGTCTACATTACTCATGCAGT: the sensor-assay potency score (higher = more potent) with MUTED was -0.842.

In the test with MYBL1, TAGATCTTCTAATAGTAGGTGT had a sensor-assay potency score (higher = more potent) of 0.293.

For TTTTCTTTGACATTCTCTGAGG, the sensor-assay potency score (higher = more potent) in the test with MYCBPAP was -0.601.

With TCAAAGACAGTCTCGGTACCTG, in the test with MUSTN1, the sensor-assay potency score (higher = more potent) is -0.0062.

Sequence TTTGATAGAATTATCAGTCCTT had a sensor-assay potency score (higher = more potent) in the test with MYBL1 of 1.06.

In the test with MUSTN1, TAGGTCTTGGACTTGATTTCCT had a sensor-assay potency score (higher = more potent) of -0.449.

In the case of TTTCTCACTAGCTACTAAGTGG, the sensor-assay potency score (higher = more potent) in the test with MUTED was -0.662.

Take TTCAAGTACAAGACTGACGTTA: the sensor-assay potency score (higher = more potent) with MYBL1 stood at 0.474.

Consider TAGTAGGTGTTCTAAACCCTAC, for which the sensor-assay potency score (higher = more potent) with MYBL1 was -0.956.

Regarding TTCTTGGTCAGGTTTCCTCGGG, in the test with MUSTN1, the sensor-assay potency score (higher = more potent) is -0.747.

Sequence TTCCTGGTTCTTGGTCAGGTTT returned a sensor-assay potency score (higher = more potent) in the test with MUSTN1 of -1.77.

Take TTGATTTCCTGGTTCTTGGTCA: the sensor-assay potency score (higher = more potent) in the test with MUSTN1 came out at 0.114.

TCACACTCTCGCATGACCTGGT registered a sensor-assay potency score (higher = more potent) with MUSTN1 of 0.595.

Regarding TAGAATTATCAGTCCTTCCTGG, the sensor-assay potency score (higher = more potent) in the test with MYBL1 was 0.631.

In the test with MUTED, TAAGTGGTCACTATGAATCTTT had a sensor-assay potency score (higher = more potent) of -0.505.

TTGAGTCTCGGCACAATCCTGA registered a sensor-assay potency score (higher = more potent) with MYST4 of 0.672.

The sequence TTACAGACAACAATCGTTGCTT came in with a sensor-assay potency score (higher = more potent) in the test with MYST4 of 0.972.

As for AAGACAAACATGACATTGCGGG, the sensor-assay potency score (higher = more potent) in the test with NCSTN is -0.588.

In turn, TGAGTCAACATTCTCTAACTGC displayed a sensor-assay potency score (higher = more potent) in the test with NCSTN of 0.0625.

TAGATTTGGTGAATGCTGCATT displayed a sensor-assay potency score (higher = more potent) in the test with NEBL of 0.277.

In the test with NDUFAB1, TAATCTACAATTTCTTGTGGAC returned a sensor-assay potency score (higher = more potent) of -0.35.

In the case of TACAATTTAAATACAAGTCCAT, the sensor-assay potency score (higher = more potent) with NDUFAB1 was determined as 0.341.

With TTGATCGCACTGAAGGGCCGCT, in the test with NDUFC1, the sensor-assay potency score (higher = more potent) is -0.209.

For the sequence TTCAACTTTGGATTCTTTGGGC, the sensor-assay potency score (higher = more potent) with NEFH amounted to 0.436.

In the test with NDUFC1, TTGTACTCTAAAATATCTTCAT yielded a sensor-assay potency score (higher = more potent) of -0.343.

For TTCATTGTGTTGTTTGATGAGA, the sensor-assay potency score (higher = more potent) in the test with NDUFC1 was -0.384.

For the sequence TACAATTTCTTGTGGACACATT, the sensor-assay potency score (higher = more potent) with NDUFAB1 is -0.835.

As to AAGTCCATCAGAATCACTCTGT, the sensor-assay potency score (higher = more potent) with NDUFAB1 was 0.545.

Take TTTTCTTATCTTCAGCCTCTTC: the sensor-assay potency score (higher = more potent) in the test with NEFH was -0.582.

The sequence TTTACTGAAAGCTTCTCTGGGT registered a sensor-assay potency score (higher = more potent) with NDUFAB1 of 0.584.

As for TAGAACTTTGATCGCACTGAAG, in the test with NDUFC1, the sensor-assay potency score (higher = more potent) is -1.43.

In turn, TACGTAAAGAACACGGTCCTGG came in with a sensor-assay potency score (higher = more potent) in the test with NDUFAB1 of 0.0334.

In the test with NEBL, ATCTCTTTTGTACTTGACCTGA registered a sensor-assay potency score (higher = more potent) of -0.797.

In the test with NEBL, TTTATGCCAATACTTATCCAGG came in with a sensor-assay potency score (higher = more potent) of -1.28.

In turn, TTTGTACTTGACCTGACTCTGC yielded a sensor-assay potency score (higher = more potent) in the test with NEBL of -0.0804.

TTCATGTTGAGTGCCATCTTGC: the sensor-assay potency score (higher = more potent) with NEBL was -0.598.

Regarding TATATATTCACATATAACTTTT, in the test with NDUFC1, the sensor-assay potency score (higher = more potent) is -0.874.

Sequence TTACTGAAAGCTTCTCTGGGTC returned a sensor-assay potency score (higher = more potent) with NDUFAB1 of 0.337.

The sequence TAAAATATCTTCATTGTGTTGT displayed a sensor-assay potency score (higher = more potent) with NDUFC1 of 1.09.

Take TACATGGCTCGGTAGGTCCTTA: in the test with NEBL, the sensor-assay potency score (higher = more potent) is -0.857.

In turn, TTGTCTTAAAAGTATCTTCTAT registered a sensor-assay potency score (higher = more potent) with NEBL of -0.254.
